# From PubChem BioAssay (NCATS)
# Values joined by “and” are separate entries in the source; they are usually repeats but may differ in a detail not shown here. Identical values can stand only once. Results filed as inconclusive are left out. Where a call stands in place of a potency, no number is given. Values without a mark were called inactive. Active and inactive are the calls of the source. The call rests on the fitted dose curve; in most records, active means well fitted curve in the direction sought with a large enough effect; inconclusive means small, poorly fitted or top-dose-only effect, or another doubt; inactive means no such curve, though single readings can be large; an effect the other way counts as inactive or inconclusive.
# Legend:
# [1] = target: Cellular tumor antigen p53 (Homo sapiens) (UniProt P04637); experiment: Primary qHTS for small molecule compounds that upregulate eGFP-tagged delta133p53alpha (in N-terminal) cells. (AID 2060322); conditions: NCI-H358 eGFP-delta133p53alpha fluorescence, 24 h; activation: hits give high values; further: nearly all actives have a fitted effect of over 75% in size; further: potency means the concentration at half of the fitted maximal effect; on activation: series mostly up to about 56 µM
# Cellular tumor antigen p53 (Homo sapiens), sequence (P04637 whole entry, looked up): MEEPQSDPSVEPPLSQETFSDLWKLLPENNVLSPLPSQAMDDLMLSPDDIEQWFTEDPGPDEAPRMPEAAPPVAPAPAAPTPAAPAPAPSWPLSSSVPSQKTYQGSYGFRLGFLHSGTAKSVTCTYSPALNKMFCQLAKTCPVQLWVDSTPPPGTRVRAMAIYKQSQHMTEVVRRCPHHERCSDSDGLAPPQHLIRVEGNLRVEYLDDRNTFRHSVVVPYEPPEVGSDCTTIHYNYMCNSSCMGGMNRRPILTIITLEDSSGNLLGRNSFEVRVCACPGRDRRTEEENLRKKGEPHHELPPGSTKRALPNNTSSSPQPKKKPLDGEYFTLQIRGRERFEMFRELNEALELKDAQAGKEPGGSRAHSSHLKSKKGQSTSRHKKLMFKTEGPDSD
# Outline: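 NCI-H358 cells pre-induced 24 h with 10 ng/ml doxycycline to express N-terminal eGFP-delta133p53alpha, then dosed 24 h at 37C without doxycycline; fixed, Hoechst-stained, GFP intensity by laser scanning cytometry, normalized to DMSO (0%) and 57.5 uM 5-azacytidine (100%).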
# [2] = target: Aldehyde dehydrogenase, mitochondrial (Homo sapiens) (UniProt P05091); experiment: qHTS for Inhibitors of the Aldehyde Dehydrogenase Family (ALDH2) Primary screen (AID 2061308); further: nearly all actives have a fitted effect of over 55% in size
# [3] = target: Retinaldehyde dehydrogenase 3 (Homo sapiens) (UniProt P47895); experiment: qHTS for Inhibitors of the Aldehyde Dehydrogenase Family (ALDH1A3) Validation screen (AID 2061312); further: nearly all actives have a fitted effect of over 45% in size; further: potency means the concentration at half of the fitted maximal effect
# [4] = target: Retinaldehyde dehydrogenase 3 (Homo sapiens) (UniProt P47895); experiment: qHTS for Inhibitors of the Aldehyde Dehydrogenase Family (ALDH1A3) Primary screen (AID 2061315)
SMILES,activation [1],Potency [2],Potency [3],Potency [4],Potency [1]
CN(C)CCCNc1nc(CN2CCN(C(c3ccc(Cl)cc3)c3ccc(Cl)cc3)CC2)nc2ccccc12,16.2%,inactive,inactive,inactive,–
Cc1ccc(C(=O)C(C)CN2CCCCC2)cc1 (centres undefined),-2.39%,inactive,inactive,inactive,–
CC(=O)Nc1cccc(Nc2ncnc(N3CCC(OCc4ccc(OC(F)(F)F)cc4)CC3)n2)c1C,-6.21%,inactive,inactive,inactive,–
C[C@@H](N[C@H]1CCCC[C@@H]1NC(=O)c1ccc(Cl)cc1)c1cccc2ccccc12,21.5%,inactive,inactive,inactive,–
CN(C)CCCOc1nn(Cc2ccccc2)c2ccccc12,8.47% and -14.3%,inactive,inactive,inactive,–
O=C(NCc1ccc(F)cc1)C(=O)c1c[nH]c2ccccc12,5.73%,inactive,inactive,inactive,–
Cc1onc(-c2c(Cl)cccc2Cl)c1CC(=O)NCc1ccc(OCC(F)(F)F)nc1,-9.07%,inactive,inactive,inactive,–
O=c1[nH]c(=O)n([C@H]2CCCO2)cc1F,-9.6% and 3.34%,inactive,inactive,inactive,–
NS(=O)(=O)c1ccc(N2N=C(c3ccccc3)CC2c2ccccc2)cc1 (centres undefined),-18.6%,inactive,inactive,inactive,–
CNc1ccc([N+](=O)[O-])cc1-n1cnc(-c2ccc(C(F)(F)F)cc2)c1,5.25%,inactive,inactive,inactive,–
CC1(C)CC(NC(=O)C(=O)Nc2ccc(Br)cc2)CC(C)(C)N1,–,inactive,inactive,inactive,13.5 µM (active)
Cc1ccnn1-c1ccc(C(=O)N2CCN(S(=O)(=O)c3ccc(Cl)c(C(F)(F)F)c3)CC2)cc1,-9.07%,inactive,inactive,inactive,–
COc1ccc(N2CCOCC2)c2sc(NC(=O)N3CCC(C)(O)CC3)nc12,-5.25%,inactive,inactive,inactive,–
COc1ccc(N2CCN(CCCNC(=O)Cn3c(=O)c4cccn4c4c(C)ccnc43)CC2)cc1,0.477%,inactive,inactive,inactive,–
FC(F)(F)c1ccccc1-c1cc(C(F)(F)F)c2nc(C3=NOC4(CCCCC4)C3)[nH]c2c1,15.3%,inactive,inactive,inactive,–
Cc1[nH]cnc1C1CCN(c2nc3cccc4c3n2CCC4=O)CC1,1.43%,inactive,inactive,inactive,–
CN(C1CCc2c(c3ccccc3n2CC(=O)O)C1)S(=O)(=O)c1ccc(F)cc1 (centres undefined),-3.55% and 0% and -0.955%,inactive,inactive,inactive,–
O=C(O)[C@@H]1C[C@H]2C[C@@H](CCc3nn[nH]n3)CC[C@H]2CN1,4.77%,inactive,10 µM (active),inactive,–
CCCCN1CCCC[C@H]1C(=O)Nc1c(C)cccc1C,-18.6% and -5.25%,inactive,inactive,inactive,–

SMILES,activation [1],Potency [2],Potency [3],Potency [4],Potency [1]
COc1cc(N)c(Cl)cc1C(=O)NC[C@@H]1CCN2CCC[C@@H]12,-3.34%,inactive,inactive,inactive,–
O=C(COc1ccc2ccccc2c1Br)Nc1cccnc1,-15.8%,inactive,inactive,inactive,–
COC1CCN(c2cccc(-c3cc(NC(C)=O)nc(-n4nc(C)cc4C)n3)n2)CC1,-8.59%,inactive,inactive,inactive,–
O=C(COc1ccc(C(=O)c2ccccc2)cc1)NC1CCN(Cc2ccccc2)CC1,-6.68%,inactive,inactive,inactive,–
O=C(CCCCN1CCOCC1)Nc1ccc(-c2cccnc2)cc1,-8.11%,inactive,inactive,inactive,–
O=C(NCc1ccc(OC(F)(F)F)cc1)C1c2ccccc2C(=O)N1C1CCOCC1 (centres undefined),-5.73%,inactive,inactive,inactive,–
COc1ccccc1CN[C@H]1CCCN[C@H]1c1ccccc1,-3.82%,inactive,inactive,inactive,–
Cc1c(OCc2cccc(-c3ccc(C(=O)O)cc3)c2)cc2c(c1C)C(=O)C(C1CCCC1)C2 (centres undefined),-8.59%,inactive,inactive,inactive,–
CC(C)Oc1ccc(-c2cnc3c(-c4ccnc5ccccc45)cnn3c2)cc1,-6.21%,inactive,inactive,inactive,–
CC(C)(O)c1ccn2c(-c3ccc(F)c(-c4ccc(F)cc4C#N)c3)cnc2c1F,-22.4%,inactive,inactive,inactive,–
Cc1oc2nc3c(c(NC(=O)CN4CCCC4=O)c2c1C)CCCC3,-3.82%,inactive,inactive,inactive,–
CC(F)(F)CN1CCOc2c(nn(-c3ccccc3Cl)c2-c2ccc(Cl)cc2)C1=O,10%,inactive,inactive,inactive,–
NCc1c[nH]c(=S)n1C1CCc2c(F)cc(F)cc2C1 (centres undefined),-0.477%,inactive,inactive,inactive,–
COC(=O)CC1CC(c2ccc(O)cc2)=NO1 (centres undefined),-0.955%,inactive,inactive,inactive,–
Clc1cccc(-c2nnnn2Cc2cccnc2)c1Cl,12.9% and -2.86%,inactive,inactive,inactive,–
O=[N+]([O-])c1cc(Cl)ccc1S(=O)(=O)N1CCN(Cc2ccccc2)CC1,0.955%,inactive,inactive,inactive,–
O=C(NCC1(N2CCN(c3ccccc3)CC2)CCOCC1)c1cccnc1Sc1ccccc1,-3.34%,inactive,inactive,inactive,–
CNc1cc2[nH]c(=O)n(-c3ccc(NC(=O)NS(=O)(=O)c4ccc(Cl)s4)cc3)c(=O)c2cc1F,8.11%,inactive,inactive,inactive,–
C[C@@H]1O[C@@H](O[C@H]2[C@H](Oc3cc(O)c(C(=O)CCc4ccc(O)cc4)c(O)c3)O[C@H](CO)[C@@H](O)[C@@H]2O)[C@H](O)[C@H](O)[C@H]1O,-10.5%,inactive,inactive,inactive,–

SMILES,activation [1],Potency [2],Potency [3],Potency [4],Potency [1]
O=C(CCCCC1CCCCC1)N1CCC(c2cnc[nH]2)CC1,-1.91%,inactive,inactive,inactive,–
CC(C)c1nc(-c2ccc(NC(=O)Nc3cccc(C(F)(F)F)c3)c3ccccc23)c2c(N)nccn12,–,inactive,inactive,inactive,26.9 µM (active)
CCOC(=O)C(CCc1ccccc1)NC1CSC(c2cccs2)CN(CC(=O)O)C1=O (centres undefined),-0.477%,inactive,inactive,inactive,–
CC(C)(C)C1CCN(C(=O)n2ncc(C(O)(c3ccccc3)c3ccccc3)n2)CC1,6.21%,inactive,inactive,inactive,–
Cn1c(SCC(=O)N2CCC[C@H]2C(=O)Nc2ccccc2-c2ccccc2)nc2ccccc21,4.77%,inactive,inactive,inactive,–
CCN1C[C@H](C)n2c(c(O)c3c(=O)n(Cc4ccc(F)c(Cl)c4)nc(C(=O)NC)c32)C1=O,-11.2% and 13.4% and -6.68%,inactive,inactive,inactive,–
CCN(CC)C(=O)C(c1ccccc1)N1CCN(c2ccc(NC(=O)c3ccccc3-c3cccnc3)cc2F)CC1 (centres undefined),-6.21%,inactive,inactive,inactive,–
COc1ccccc1N1CCN(CC(C(=O)NC(C)(C)C)c2ccccc2)CC1 (centres undefined),-12.4%,inactive,inactive,inactive,–
O=C(Nc1ccc(S(=O)(=O)Nc2ccccc2Cl)c(Cl)c1)c1ccccn1,15.8%,inactive,inactive,inactive,–
COc1ccccc1-n1c(SCC(=O)Nc2nc3ccc(C)cc3s2)nc2c(c1=O)SCC2,-11.9%,inactive,inactive,inactive,–
CN[C@@H]1[C@@H](O)[C@@H](O[C@@H]2[C@@H](O)[C@H](O[C@H]3O[C@H](CN)[C@@H](O)[C@H](O)[C@H]3O)[C@@H](N)C[C@H]2NC(=O)[C@@H](O)CN)OC[C@]1(C)O,-2.86%,inactive,inactive,inactive,–
O=C(Nc1ccc(CN2CCOCC2)cc1)c1ccc(-c2cccc(Cl)c2)o1,-8.59%,inactive,inactive,inactive,–
CO[C@H]1C=CO[C@@]2(C)Oc3c(C)c(O)c4c(O)c(c5c(c4c3C2=O)NC2(CCN(CC(C)C)CC2)N=5)=NC(=O)C(C)=CC=C[C@H](C)[C@H](O)[C@@H](C)[C@@H](O)[C@@H](C)[C@H](OC(C)=O)[C@H]1C,0.549%,inactive,inactive,inactive,–
Cn1c(=O)cc(N2CCCC(N)C2)n(Cc2cc(F)ccc2C#N)c1=O (centres undefined),-2.86%,inactive,inactive,inactive,–
CCC1C(=O)N(C)c2cnc(Nc3ccc(C(=O)NC4CCC(N5CCN(CC6CC6)CC5)CC4)cc3OC)nc2N1C(C)C (centres undefined),37.2%,inactive,inactive,inactive,–
CC(=O)O[C@]1(C(C)=O)CC[C@H]2[C@@H]3C[C@H](C)C4=CC(=O)C=C[C@]4(C)[C@@]3(F)[C@@H](O)C[C@@]21C,1.91%,inactive,inactive,inactive,–
COc1ccc(Oc2cc(C)c(-c3csc(NC(=O)c4ccncc4)n3)c(C)c2)cc1,11%,inactive,inactive,inactive,–
COC(=O)CCc1ccc(OCC(O)CNC(C)C)cc1 (centres undefined),13.4% and 16.7%,inactive,inactive,inactive,–
